{"source": "PubChem BioAssay (NCI)", "note": "Compounds without any hit were thinned out: in the full panel of roughly 83,000, 20% have a hit.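 Values shown are percent growth following 48 h exposure of cells in 96-well plates to a single concentration of compound; below 10 was considered active.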 Activity calls are given as the source filed them.", "data": [{"tested_on": "K-562 leukemia", "assay": "NCI-60 one-dose screen, 48 h (100 = growth as untreated, 0 = no growth, -100 = all killed)", "details": "10 µM unless noted", "values": [{"smiles": "COc1ccc2oc(=O)cc(-c3c(C#N)c(N)n4nc(N)c(C#N)c4c3C#N)c2c1", "growth": "86.4% (inactive)"}, {"smiles": "O=C1NC(SCc2ccc(F)cc2)=N/C1=C/c1cccc(OCc2ccc(Cl)cc2)c1", "growth": "58.5% (inactive)"}, {"smiles": "COc1ccc(Nc2nc(SCC(C)C)nc(-c3ccc(F)cc3)c2C#N)cc1", "growth": "19.3% (inactive)"}, {"smiles": "COC(=O)/C=C1\\SC(=Nc2ccc(F)cc2)N(CCc2c[nH]c3ccccc23)C1=O", "growth": "88% (inactive)"}, {"smiles": "Nc1c(C(=O)Nc2ccccc2)sc2nc3c(cc12)CN(C(=O)OCc1ccccc1)CC3", "growth": "21.5% (inactive)"}, {"smiles": "COc1ccc(C2=NN(c3ccc(S(N)(=O)=O)cc3)C(c3ccc(Cl)cc3)C2)c(O)c1", "note": "(stereo not given)", "growth": "23% (inactive)"}, {"smiles": "COc1ccc(C(C)c2cc(OC)c(OC)c(OC)c2)cc1", "note": "(stereo not given)", "growth": "7.1% (active)"}, {"smiles": "COc1ccc(-n2nc(C(=O)NCC(=O)O)nc2-c2ccccc2)cc1", "growth": "93.4% (inactive)"}, {"smiles": "CCOC(=O)C1=C(C)n2nc(CC#N)c(C#N)c2NC1c1ccc(Cl)cc1", "note": "(stereo not given)", "growth": "115% (inactive)"}, {"smiles": "Nc1c(C(=O)Nc2ccccn2)sc2nc3c(cc12)CCCC3", "growth": "14.1% (inactive)"}, {"smiles": "CCN1CCC[C@H]1c1cc(O)c2c(c1OC)C[C@H]1C[C@H]3[C@H](N)C(=O)C(C(N)=O)=C(O)[C@@]3(O)C(=O)C1=C2O", "growth": "3.76% (active)"}, {"smiles": "Cc1cc(O)cc(O)c1N=NC1=NCCS1", "growth": "89.7% (inactive)"}, {"smiles": "COC(=O)c1cncc(C(=O)Nc2ccc(-n3cnc4ccccc43)cc2)c1", "growth": "94.5% (inactive)"}, {"smiles": "CNc1cccc2c1C(=O)c1cccc(N)c1C2=O", "growth": "26.2% (inactive)"}, {"smiles": "O=S(=O)(Nc1nccs1)c1ccc(Nc2nc(-c3ccncc3)cs2)cc1", "growth": "109% (inactive)"}]}]}
